The text below walks through data of PubChem BioAssay (EPA / NIEHS).

The term AC50 denotes the concentration giving half of the maximal activity seen.

Values joined by “and” are separate entries in the source; they are usually repeats but may differ in a detail not shown here. Equal values may be shown once. Some compounds were tested as several samples or in several runs, with calls that do not always agree. Active and inactive are the calls of the source. Rule for the calls: active = hit-call score of the fitted dose curve at least 0.9, where 1 is the maximum; inactive = score below 0.9. Peptide text beside a SMILES is read from it.

A short description of one test: CCTE_Shafer_MEA_dev_mutual_information_norm: CCTE's Neural Network Formation Assay for Mutual Information Normalization, Shafer Lab (AID 2284091).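 For AC50: mutual information between electrodes summarised as area under curve across four recording days; potency is for a decrease in mutual information relative to DMSO.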 An outline of the steps:
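Rat cortical cultures, 48-well MEA, continuous exposure DIV 0–12 with full media/compound change DIV 5 and 9. Readout: inter-electrode mutual information, AxIS adaptive spike detection; AUC across DIV 5/7/9/12 recordings; DMSO baseline, negative fitting direction.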
Regarding `COC(=O)[C@H](Cc1ccccc1)NC(=O)[C@@H](N)CC(=O)O` (H-Asp-Phe-OMe), the molecule was classed as inactive.
Regarding `Cc1c(C(=O)c2c[nH]n(C)c2=O)ccc(S(C)(=O)=O)c1C1=NOCC1`, the outcome was inactive.
Turning to `Cc1noc(NS(=O)(=O)c2ccc(N)cc2)c1C`, the result was inactive.
`CCCCNS(=O)(=O)c1ccccc1`: the call was inactive.
For the molecule `C[N+](C)(C)CCCNS(=O)(=O)C(F)(F)C(F)(F)C(F)(F)C(F)(F)C(F)(F)C(F)(F)C(F)(F)C(F)(F)F`, the AC50 was 906 nM (active) and 914 nM (active).

A further test is described as follows: CCTE_Shafer_MEA_dev_correlation_coefficient_mean: CCTE's Neural Network Formation Assay for Mean Correlation Coefficient, Shafer Lab (AID 2284093).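 For AC50: well mean pairwise spike train correlation integrated as AUC over recording days 5 to 12; potency fitted for loss of correlation relative to DMSO vehicle wells.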 An outline of the steps: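 Read-out: well-mean correlation coefficient of spike trains between electrode pairs, collapsed over four recording days as trapezoidal area-under-the-curve. Developing rat cortical neuron networks grown on MEAs received test chemical continuously from plating.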
Turning to `COC(=O)[C@H](Cc1ccccc1)NC(=O)[C@@H](N)CC(=O)O` (H-Asp-Phe-OMe), the result was inactive.
With `Cc1c(C(=O)c2c[nH]n(C)c2=O)ccc(S(C)(=O)=O)c1C1=NOCC1`, the result was inactive.
Same read-out and setting: the entry for `Cc1noc(NS(=O)(=O)c2ccc(N)cc2)c1C` is “inactive”; for `CCCCNS(=O)(=O)c1ccccc1` it is “inactive”.
Turning to `C[N+](C)(C)CCCNS(=O)(=O)C(F)(F)C(F)(F)C(F)(F)C(F)(F)C(F)(F)C(F)(F)C(F)(F)C(F)(F)F`, the AC50 was 4.2 µM (active) and the molecule was classed as inactive.

A short description of the next test: CCTE_Mundy_HCI_Cortical_Synap_Neur_Matur_NeuriteSpotCountPerNeuriteLength: CCTE's Synaptogenesis and Neurite Maturation Assay in rat cortical cells for Neurite Spot Count per Neurite Length, Mundy Lab (AID 2284210). An outline of the steps: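 Rat primary cortical cultures, glia arrested with AraC at DIV 5, were dosed with media change at DIV 7 and fixed at DIV 12. Synaptophysin puncta per MAP2-labelled neurite length were quantified by high-content imaging versus DMSO.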
Take `COC(=O)[C@H](Cc1ccccc1)NC(=O)[C@@H](N)CC(=O)O` (H-Asp-Phe-OMe): the molecule was classed as inactive.
For the molecule `Cc1c(C(=O)c2c[nH]n(C)c2=O)ccc(S(C)(=O)=O)c1C1=NOCC1`, the molecule was classed as inactive.
Consider `Cc1noc(NS(=O)(=O)c2ccc(N)cc2)c1C`, for which the result was inactive.
With `CCCCNS(=O)(=O)c1ccccc1`, the call was inactive.

The next test is described as follows: CCTE_Mundy_HCI_Cortical_Synap_Neur_Matur_BPCount: CCTE's Synaptogenesis and Neurite Maturation Assay in rat cortical cells for Branch Point Count, Mundy Lab (AID 2284211). An outline of the steps:
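Branch point number is quantified by automated imaging of fluorescently labelled neurites and synapses in rat primary cortical neurons exposed from DIV 7 to DIV 12. Activity is analysed relative to DMSO negative control.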
With `COC(=O)[C@H](Cc1ccccc1)NC(=O)[C@@H](N)CC(=O)O` (H-Asp-Phe-OMe), the molecule was classed as inactive.
As for `Cc1c(C(=O)c2c[nH]n(C)c2=O)ccc(S(C)(=O)=O)c1C1=NOCC1`, the molecule was classed as inactive.
With `Cc1noc(NS(=O)(=O)c2ccc(N)cc2)c1C`, the molecule was called inactive.
Still for that read-out and setting: next, `CCCCNS(=O)(=O)c1ccccc1`: “inactive”.
